# High-throughput results deposited in PubChem by National Center for Advancing Translational Sciences (NCATS).
# Hits are enriched below; roughly 4.2% of the tested compounds scored in any of these assays.
# Integrin act MD: integrin-mediated muscular dystrophy alleviation activation | alpha7betagal myoblasts, beta-gal FDG fluorescence, 48 h | Potency, µM (titrated, usually from 38.3 µM), without a hit: at the highest dose activation, actives largely listed as activators | 0.064% of 350,000 active | AID 624291;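 also: 100% = response of the positive control SU9516; nearly all actives have a fitted effect of over 60% in size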
#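 Alpha7betagal+/- myoblasts (passage 13) were plated 16-24 hr, then exposed to compounds (1:260 dilution of DMSO stock) for 48 hours at 37C. After MPER lysis, β-galactosidase reporter activity was read as FDG fluorescence (ex 480/em 540) after 30 minutes.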
# AT treatment: potential ataxia-telangiectasia treatments restoring KAP-1 phosphorylation | F2112 A-T fibroblasts, KAP-1 phosphorylation AlphaLISA; neocarzinostatin DNA damage 30 min before lysis | Potency, µM (highest dose often 57.5 µM), inactives show at the highest dose activation, usual class: activators | 0.19% of 320,000 active | AID 485349; also: % of control where 0% means no effect; nearly all actives have a fitted effect of over 45% in size
#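 ATM-like activity read as KAP-1 phosphorylation via AlphaLISA donor/acceptor antibody pairs after lysis and 6 hr at 25C. Cells were ATM-null patient fibroblasts (F2112, hTERT), dosed 60 min, then exposed to the DSB inducer NCS for 30 min.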
# SW480 rerep: induces DNA re-replication in SW480 colon adenocarcinoma cells; SW480 DNA re-replication, Hoechst DNA content imaging, 48 h; Potency, µM (highest dose often 46.1 µM), for inactives: at the top dose re-replication activation, usual class: activators; 1.8% of 340,000 active; also: % of control where 0% means no effect; nearly all actives have a fitted effect of over 55% in size
#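 Cells (250 per well) received 23 nL compound or DMSO by pin tool and were kept 48 hr at 37 C, 5% CO2. Nuclei were then stained with Hoechst for 40 min and scanned for DNA content.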
# Mito fusion yeast: inhibitors of mitochondrial division or activators of mitochondrial fusion | S. cerevisiae fusion-defective mutant growth rescue, CellTiterGlo 48 h | Potency, µM (titrated, usually from 46.1 µM), inactives show at the highest dose growth rescue (activation), most hits filed as activators | 0.23% of 320,000 active | AID 485298; also: % of control where 0% means no effect; nearly all actives have a fitted effect of over 45% in size
#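 Read-out: ATP-based luminescence (CellTiterGlo, 10 min ambient) reporting growth of fusion-defective ts yeast after 48 hours at 37C on glycerol/ethanol YPEG medium in the presence of compound.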
# MCF10A rerep: inducers of DNA re-replication in MCF 10A breast cells; MCF 10A DNA re-replication, Hoechst nuclear intensity, 48 h; Potency, µM (titrated, usually from 46.1 µM), for inactives: at the top dose activity, positive = re-replication, hits mostly activators; 2.9% of 350,000 active; AID 624296; also: % of control where 0% means no effect; nearly all actives have a fitted effect of over 50% in size
# Active calls of the source: *; ? = inconclusive; nt = no result shown; [ ] = another dose, or the depositor's remark. Calls follow the shape of the dose curve; as a rule, active = well fitted activation curve with a large enough effect; inconclusive = small, poorly fitted or top-dose-only effect; inactive = no such curve, though single readings can be large or run the other way. Potency is read from the fitted curve at half-maximal effect.
SMILES,Integrin act MD,AT treatment,SW480 rerep,Mito fusion yeast,MCF10A rerep
O=C(O)CCC(=O)Nc1ccc(C(=O)OCC(=O)c2ccc(Cl)cc2Cl)cc1,?,1.7%,-10.5%,-3.1%,1.6%
COc1cccc(OC)c1OCCCN1CCOCC1,6.6%,0.1%,-3.5%,-5.8%,-5.2%
Cn1c(=O)c(/C=C/c2ccccc2)nc2ccccc21,-28.2%,9.9%,?,13.2%,11.6µM*
O=C(O)c1sccc1Oc1ccc(NS(=O)(=O)c2cccc(F)c2)cc1,40.5%,44.7µM*,-0.6%,-32.5%,12.8%
O=C(c1ccc(Br)cc1)N(Cc1ccco1)C1CCS(=O)(=O)C1 (stereo not drawn),?,10.2%,-5.1%,0.7%,-1.2%
C/C(=N\Nc1ccc([N+](=O)[O-])cc1)c1cc2ccccc2o1,-43.1%,-2.0%,23.9%,2.5%,2.91µM*
CC(Oc1cccc(Cl)c1)C(=O)Nc1cc(S(=O)(=O)N2CCOCC2)ccc1N1CCCCC1 (stereo not drawn),6.0%,-7.2%,-79.9%,?,13µM*
NC(=O)OC[C@@H]1[C@H](NC(=O)/C(=N/OCC(=O)O)c2csc(N)n2)C(=O)N1S(=O)(=O)O,nt,nt,-0.5%,nt,-0.2%
COc1ccc(-c2cc(C(=O)N(C)Cc3nc4ccccc4c(=O)[nH]3)c3ccccc3n2)cc1OC,-24.0%,8.5%,-0.3%,nt,10.9%
Cn1cccc1/C=C1\SC(=Nc2ccccc2)NC1=O,19.3%,-8.6%,?,17.5%,?
Cc1nn(CC(=O)NCc2ccc(Cl)cc2)c(C)c1[N+](=O)[O-],-10.7%,nt,?,-0.8%,1.1%
Cc1cc2cc3c(cc2nc1SCC(=O)Nc1nc(C)c(C)s1)OCO3,9.2%[7.66 µM],-7.5%,3.9%,-4.7%,4.11µM*
Cc1ccc2nc(-c3ccc(NC(=O)CN4C(=O)c5ccccc5C4=O)cc3)sc2c1,18.6%,11.0%,20.6µM*,3.0%,16.4µM*
CC(=O)Nc1ccc(Sc2ncnc3scc(-c4ccccc4)c23)cc1,-35.6%,3.6%,-8.7%,?,13.3%
Cn1c(=O)c(/C(N)=N/OC(=O)c2ccccc2)cn(-c2ccccc2)c1=O,24.8%,0.3%,3.5%,2.3%,5.3%
O=C(NCCCN1CCCC1=O)c1ccc(NS(=O)(=O)c2ccc(F)cc2)cc1,0.0%,3.4%,-35.7%,-1.1%,-5.3%
C/C=C1/NN(CCCN2CCN(c3cccc(Cl)c3)CC2)C(=O)N1CCOc1ccccc1,nt,nt,1.8%,nt,?
NS(=O)(=O)c1ccc(N2N=C(c3ccccc3)CC2c2cccc(Br)c2)cc1 (stereo not drawn),-3.9%,28.6%,23.1µM*,nt,5.17µM*
COc1cc(/C(C#N)=C/c2ccccc2)c([N+](=O)[O-])cc1OC,-43.6%,nt,-7.3%,18.8%,21.4%
CCn1c(C(=O)N2CCC(Cc3ccccc3)CC2)cc2sccc21,5.2%[7.66 µM],2.7%,1.0%,-3.4%,20.6µM*
COc1cc(/C=C/C(=O)OCC(=O)NCc2ccccc2OC)ccc1O,-6.2%,1.2%,1.2%,-0.7%,14.3%
CCOCc1nnc(NC(=O)CS(=O)(=O)c2ccc(C)cc2)s1,0.0%,2.1%,6.8%,0.5%,-23.3%
Cc1ccc2sc(N(CCCN(C)C)C(=O)c3ccc(S(=O)(=O)N4CCc5ccccc5C4)cc3)nc2c1C,-45.9%,-6.7%,3.66µM*,-23.8%,?
c1ccc(CN(CCN2CCOCC2)Cc2ccccc2)cc1,-26.5%,nt,4.6%,nt,6.2%
CCCCN(CC)c1nc(N)c2c(N)nc(OCC)cc2c1C#N,7.0%,2.9%,?,18.2%,23.1µM*
SMILES,Integrin act MD,AT treatment,SW480 rerep,Mito fusion yeast,MCF10A rerep
O=C(COC(=O)CNC(=O)c1ccc([N+](=O)[O-])o1)Nc1ncc(C(F)(F)F)cc1Cl,-1.3%,22.4µM*,7.7%,-0.4%,16.4µM*
CCCN(CCC)CCNS(=O)(=O)c1ccc2c(c1)CCN2C(=O)C1CCC1,-15.2%,-6.0%,11.6µM*,-1.9%,2.59µM*
CCOC(=O)Cc1csc(NC(=O)CSc2nnc(-c3ccncc3)o2)n1,7.3%,-0.2%,14.6µM*,0.6%,15.5%
COc1ccc(Cl)cc1NC(=O)CCc1nnc2ccc(N3CCN(C)CC3)nn12,?,25.6%,-49.7%,-0.2%,1.7%
COCc1cc(C)nc(N/N=C/c2ccc(-c3ccc(Cl)cc3[N+](=O)[O-])o2)c1C#N,-15.6%,-18.7%,4.7%,5.4%,-4.3%
N#Cc1ccc(/C=N/N=C(N)N)cc1,-8.2%,-3.8%,-2.3%,1.6%,-5.5%
CCOc1ccc(C(O)(CCC(C)C)C(CN2CCOCC2)c2ccccc2)cc1 (stereo not drawn),-37.4%,-10.9%,23.1µM*,-36.9%,?
C=CCOc1ccc(C2CC(C)=NN2c2ccccc2)cc1 (stereo not drawn),-22.3%,1.6%,?,16.9%,20.6µM*
O=C(C#Cc1cccc([N+](=O)[O-])c1)c1ccccc1,nt,6.6%,nt,-11.6%,nt
Cc1nc2ccccn2c1-c1csc(Nc2ccc(C(=O)O)cc2)n1,?,-7.4%,11.6µM*,-15.3%,11.6µM*
Oc1ccc(CNc2ccc(F)cc2)c2cccnc12,-35.4%,-3.4%,?,1.7%,23.1µM*
Cc1cc(NC(=O)CSc2ncc(CO)n2Cc2ccc(F)cc2)no1,-15.3%,5.7%,-16.8%,-1.8%,4.8%
Cc1cc([N+](=O)[O-])nn1Cc1noc(C(=O)NCCc2ccccn2)n1,-6.8%,0.4%,-4.3%,-1.8%,5.1%
Cc1cccc(NNC(=O)C(=O)NNc2cccc(C)c2)c1,-18.3%,1.6%,-7.0%,-5.5%,6.51µM*
O=C(NCCN1C(=O)S/C(=C\c2ccc(Cl)cc2)C1=O)c1ccc(F)c(S(=O)(=O)N2CCOCC2)c1,-55.1%,-15.9%,-1.2%,-1.3%,2.4%
CC(=NCCc1ccccc1)C1=C(O)COC1=O,24.1%,-5.9%,-3.8%,-2.5%,5.8%
N#CC1=C(N)Oc2cc(N)ccc2C1C1CCCCC1 (stereo not drawn),1.8%,-4.3%,18.4µM*,17.1%,8.2µM*
COCCN(C(=O)COC(=O)c1ccc2c(c1)OCO2)c1c(N)n(Cc2ccccc2)c(=O)[nH]c1=O,-16.5%,nt,nt,nt,nt
Cc1c(CCOC(=O)c2ccc(N3CCOCC3)c([N+](=O)[O-])c2)sc[n+]1CC#N,-72.4%,-13.5%,26.9%,4.4%,16.4µM*
CC(OC(=O)CCN=C1NS(=O)(=O)c2ccccc21)C(=O)Nc1ccc(S(N)(=O)=O)cc1 (stereo not drawn),15.3%,10.0%,-0.9%,-1.7%,4.8%
Cc1cc(C)cc(-n2ncc3c2CCCC3NC(=O)c2ccccc2N2CCOCC2)c1 (stereo not drawn),-36.3%,8.0%,20.6µM*,-52.4%,?
Cc1cc(Oc2ccc(C#N)cc2)nc(N2CCOCC2)n1,-10.2%,-3.2%,-2.2%,2.6%,-8.8%
Cc1cc(NC(=O)c2ccc(F)cc2F)n(-c2nc3ccccc3[nH]2)n1,11.5%[7.66 µM],-0.4%,0.8%,-0.1%,?
CCC(=O)OCC(=O)c1c(N)n(Cc2ccccc2)c(=O)n(C)c1=O,7.2%,1.0%,1.0%,-0.1%,-3.4%
Cc1cccc(Cc2cccc(C)c2O)c1O,?,nt,1.2%,nt,?
Cc1ccc(OCC(=O)N/N=C/c2cn(C)c3ccccc23)cc1,-19.3%,1.1%,-20.8%,-0.1%,?
